Bioassay records (PubChem)
An excerpt weighted towards active compounds, which were near 2.5% of everything screened.
Pol kappa inh-1: DNA polymerase kappa (human) inhibition. purified Pol kappa, fluorescent DNA synthesis assay, 10 min. Q9UBT6. hit rate 0.53% among 400,000. Potency, µM (doses to about 107 µM), for inactives: at the top dose activity, negative = inhibition, most hits filed as inhibitors. AID 588579; further: potency means the concentration at half of the fitted maximal effect; on the % scale 0 is the no-effect control and ±100 the full control effect
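Activity was followed as the change in fluorescence between reads at 0 and 10 min after starting the reaction with 50 nM substrate. Beforehand, 10 nM polymerase had been preincubated with compound for 15 min at room temperature.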
Pol eta inh-1: DNA polymerase eta (human) inhibition; Q9Y253; recombinant Pol eta, fluorescent DNA replication assay; Potency, µM (series often up to 114 µM), without a hit: at the top dose activity change, negative = inhibition, most hits filed as inhibitors; hit rate 1.2% among 390,000; AID 588591; further: potency means the concentration at half of the fitted maximal effect; on the % scale 0 is the no-effect control and ±100 the full control effect
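Pol eta at 10 nM preincubated with compounds 15 min at room temperature; reaction started with fluorescent substrate (50 nM final) and read kinetically at 0 and 10 min.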
L3MBTL1 inh-1: L3MBTL1 (human) inhibition. Q9Y468. AlphaScreen L3MBTL1–H3K9me1 peptide binding. Potency, µM (series often up to 57.1 µM), for inactives: top-dose activity, negative = inhibition, hits mostly inhibitors. hit rate 0.66% among 230,000. AID 485360; further: potency means the concentration at half of the fitted maximal effect; on the % scale 0 is the no-effect control and ±100 the full control effect; nearly all actives have a fitted effect of over 60% in size
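AlphaScreen assay: L3MBTL1 (50 nM final) was preincubated 30 min at room temperature with biotinylated H3(1-15)K9me1 peptide (75 nM final), then 30 min with library compounds; streptavidin donor and nickel chelate acceptor beads (10 ug/mL final) added, 30 min dark.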
Pol beta inh-1: DNA polymerase beta (human) inhibition. P06746. AID 485314. Potency, µM (series often up to 114 µM), inactives show top-dose activity change, negative = inhibition, actives largely listed as inhibitors. Pol beta primer extension/strand displacement, fluorescence kinetic. hit rate 1.3% among 340,000; further: potency means the concentration at half of the fitted maximal effect; on the % scale 0 is the no-effect control and ±100 the full control effect
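Enzyme-only controls used 10 nM Pol beta; buffer lacking enzyme served as negative control. Compound preincubated 15 min, then 50 nM substrate added; 0 and 10 min reads at room temperature.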
POLI inh: DNA polymerase iota (human) inhibition; hit rate 1% among 390,000; Pol iota fluorescent replication assay, 10 min; Potency, µM (titrated, usually from 115 µM), inactives show top-dose activity, negative = inhibition, actives largely listed as inhibitors; further: potency means the concentration at half of the fitted maximal effect
Target sequence (Q9UNA4 whole entry, looked up): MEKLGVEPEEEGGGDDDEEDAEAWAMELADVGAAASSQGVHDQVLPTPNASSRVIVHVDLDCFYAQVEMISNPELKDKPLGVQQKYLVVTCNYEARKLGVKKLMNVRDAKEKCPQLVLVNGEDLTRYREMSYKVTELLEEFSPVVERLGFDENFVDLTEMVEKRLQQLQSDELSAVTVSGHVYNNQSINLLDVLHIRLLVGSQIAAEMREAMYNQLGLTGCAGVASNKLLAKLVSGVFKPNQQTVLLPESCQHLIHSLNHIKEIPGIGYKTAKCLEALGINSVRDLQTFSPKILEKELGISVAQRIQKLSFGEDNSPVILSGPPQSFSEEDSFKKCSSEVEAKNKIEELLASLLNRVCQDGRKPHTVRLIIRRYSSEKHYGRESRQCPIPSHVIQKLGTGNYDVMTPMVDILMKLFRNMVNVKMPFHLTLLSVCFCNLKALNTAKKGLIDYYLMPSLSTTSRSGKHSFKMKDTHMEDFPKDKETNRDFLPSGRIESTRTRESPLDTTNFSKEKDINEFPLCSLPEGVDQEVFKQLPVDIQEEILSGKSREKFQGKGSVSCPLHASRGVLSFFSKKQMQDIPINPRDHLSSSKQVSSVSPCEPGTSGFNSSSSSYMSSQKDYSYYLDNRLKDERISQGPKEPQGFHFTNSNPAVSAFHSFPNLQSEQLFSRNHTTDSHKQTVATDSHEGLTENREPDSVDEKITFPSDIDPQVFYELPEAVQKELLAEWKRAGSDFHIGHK
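Pol iota at 10 nM preincubated 15 min with compounds at room temperature; reaction started with fluorescent substrate, 50 nM final. Fluorescence read kinetically at 0 and 10 min; buffer-only wells as negative control.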
APE1 inh: APE1 (human) endonuclease inhibition. recombinant APE1, TAMRA/BHQ-2 abasic DNA cleavage fluorescence. Potency, µM (titrated, usually from 65.8 µM), without a hit: top-dose activity change, negative = inhibition, actives largely listed as inhibitors. hit rate 0.35% among 350,000. AID 2517;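 further: potency means the concentration at half of the fitted maximal effect; plate controls were vehicle for no effect and reference inhibitor for full effect; nearly all actives have a fitted effect of over 55% in size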
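APE1 at 0.75 nM final was preincubated with compound 15 min at room temperature, then 50 nM double-stranded THF abasic-site substrate (5'-TAMRA/3'-BHQ-2) was added. Fluorescence (ex 525/em 598 nm) was read kinetically; third-minus-first read gave activity.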
Pol beta inh-2: Validate hits inhibiting human DNA polymerase beta | Potency, µM, usual class: inhibitors | hit rate 87% among 250 | shares compounds with Pol beta inh-1 | Pol beta primer extension/strand displacement, fluorescence kinetic; calls by dose curve; further: potency means the concentration at half of the fitted maximal effect
Klenow counter: inhibits Klenow fragment polymerase in counter-screen | shares compounds with Pol beta inh-1 | Klenow exo- polymerase counter-screen, fluorescent DNA substrate | activity change, negative = inhibition, % at 57.1 µM | 250 tested, under 10 active
HIV RT counter: counter-screen for DNA polymerase beta inhibitors: HIV-1 RT inhibition; shares compounds with Pol beta inh-1; HIV-1 RT polymerase activity, counter-screen; activity % (negative = inhibition, positive = activation), % at 57.1 µM; 250 tested, under 10 active
POLB valid: DNA polymerase beta inhibition, radiolabeled validation; radiolabeled primer extension gel assay, phosphorimager; inhibition, % at 10 µM; hit rate 91% among 110; shares compounds with Pol beta inh-1; AID 540325;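 active means inhibition at 10 µM of 30% or more; inconclusive means no clear call, values can overlap the other calls; inactive means inhibition at 10 µM under 30%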
L3MBTL1 inh-2: L3MBTL1 binding inhibition validated. shares compounds with L3MBTL1 inh-1. L3MBTL1 methyl-lysine binding inhibition, biochemical qHTS. Potency, µM, usual class: inhibitors. hit rate 91% among 500; further: potency means the concentration at half of the fitted maximal effect; nearly all actives have a fitted effect of over 70% in size
L3MBTL1 ctr: counter-screen for L3MBTL1 inhibitors: AlphaScreen signal interference; Potency, µM (top dose mostly 57.1 µM), inactives show at the highest dose activity change, negative = inhibition, actives largely listed as inhibitors; 500 tested, under 10 active; AID 602224; AlphaScreen counterscreen, signal inhibition; shares compounds with L3MBTL1 inh-1; further: potency means the concentration at half of the fitted maximal effect; 0% is about no effect
POLI cherry-pick: Inhibitors of human DNA polymerase iota, confirmation; AID 720496; Pol iota primer extension, TAMRA/BHQ fluorescence; Potency, µM, actives largely listed as inhibitors; hit rate 77% among 1,500; shares compounds with Pol kappa inh-1; further: potency means the concentration at half of the fitted maximal effect
Pol kappa inh-2: Pol kappa (human) inhibition, cherry-pick confirmation. shares compounds with Pol eta inh-1. purified Pol-kappa, fluorescent strand-displacement substrate. Potency, µM, actives largely listed as inhibitors. hit rate 76% among 920. AID 720501; further: potency means the concentration at half of the fitted maximal effect
Pol eta inh-2: confirmation of human DNA polymerase eta inhibitors. hit rate 64% among 2,600. Pol eta primer extension, TAMRA/BHQ fluorescence, 10 min. Potency, µM, hits mostly inhibitors. shares compounds with Pol eta inh-1; further: potency means the concentration at half of the fitted maximal effect
An asterisk follows results filed as active; ? = inconclusive; . = no result given; [ ] = dose if it differs, or a comment. Unless noted, the call rests on the fitted dose curve; in most records, active means well fitted curve in the direction sought with a large enough effect; inconclusive means small, poorly fitted or top-dose-only effect, or another doubt; inactive means no such curve, though single readings can be large; an effect the other way counts as inactive or inconclusive.

SMILES	Pol kappa inh-1	Pol eta inh-1	L3MBTL1 inh-1	Pol beta inh-1	POLI inh	APE1 inh	L3MBTL1 inh-2	L3MBTL1 ctr	others
COC(=O)N/N=C/c1cc(N=Nc2ccccc2)ccc1O	1%	-24%	-9%	-1%	29%	-2%	.	.
N#CCC(=O)Nc1ccc(C(=O)OCC(=O)NC2CCCCCC2)cc1	7%	-9%	3%	.	36%	-1%	.	.
CSc1ccccc1NC(=O)c1noc2c1CCC2	?	28µM*	14µM*	10µM*	20µM*	35µM*	.	.	Pol beta inh-2=32*;Klenow counter=-10;HIV RT counter=3;POLB valid=93*;POLI cherry-pick=67*;Pol eta inh-2=60*
CCn1c(SC(C)C(=O)O)nc2sc3c(c2c1=O)CCC3 (stereo not drawn)	25µM*	3.5µM*	28µM*	8.9µM*	?	?	3.4*	2%	POLI cherry-pick=75*;Pol eta inh-2=24*
COc1ccc(/C=C/C(=O)O)cc1S(=O)(=O)N1CCc2ccccc2C1	-11%	?	?	?	?	2%	.	.	Pol eta inh-2=?
CN(c1ccccc1)S(=O)(=O)c1cccc(C(=O)NCCCN2CCCC2=O)c1	-11%	-3%	5%	.	5%	0%	.	.
O=C(CSc1nc2c(sc3ccccc32)c(=O)n1CCCN1CCCC1)NCc1ccco1	-12%	-22%	.	3%	?	2%	.	.
CCOc1ccc(NC(=O)NCCCn2c(C)nc3cc(C)c(C)cc32)cc1	-6%	-1%	.	-1%	-7%	16%	.	.
O=C(OCC(=O)N1CCN(C(=O)c2ccco2)CC1)c1cc(-c2ccco2)nc2ccccc12	25µM*	32µM*	8.9µM*	3.2µM*	8.9µM*	16µM*	.	.	Pol beta inh-2=3.5*;Klenow counter=-24;HIV RT counter=?
COc1cc([C@@H]2CC(=O)c3c(O)cc(O)cc3O2)ccc1O	-4%[60.1 µM]	.	.	.	.	-4%	.	.
Cc1ccc(-n2nnc3c(=O)n(CC(=O)NCc4ccccc4)cnc32)cc1	-18%	-11%	7%	10µM*	-24%	-8%	.	.	Pol beta inh-2=?;Klenow counter=11;HIV RT counter=29;POLB valid=50*
O=C(N/N=C/c1ccco1)c1cccc(N2Cc3ccccc3C2)c1	35µM*	7.9µM*	?	13µM*	10µM*	?	.	.	Pol beta inh-2=16*;Klenow counter=-14;HIV RT counter=20;POLI cherry-pick=42*;Pol kappa inh-2=17*;Pol eta inh-2=43*
CC1CCCCC1=NNC(=O)c1ccccc1 (stereo not drawn)	.	-6%	.	.	.	.	.	.
O=C(Nc1nc2ccc(F)cc2s1)C1CCN(S(=O)(=O)c2cc([N+](=O)[O-])ccc2Cl)CC1	-19%	?	28µM*	8.9µM*	?	?	6.7*	?	Pol beta inh-2=28*;Klenow counter=-26;HIV RT counter=-4;POLB valid=100*
N#CCc1ccc(NC(=O)/C=C/c2ccc([N+](=O)[O-])o2)cc1	?	20µM*	4µM*	?	45µM*	?	27*	11%	Pol eta inh-2=?
O=C(Nc1ccccc1)[C@@H]1CC=C[C@@H]2CCN(C3CC3)C(=O)[C@@H]21	7%	.	.	.	25%	.	.	.
O=C(Nc1ccccc1C(=O)NC1CC1)c1ccc([N+](=O)[O-])o1	-35%	32µM*	32µM*	.	50µM*	?	19*	9%
O=C(Nc1ccc(S(=O)(=O)Nc2ncccn2)cc1)c1ccc2ncsc2c1	-26%	40µM*	20µM*	?	?	4%	?	-1%	Pol eta inh-2=76*
Cc1ccc(C(c2c(O)nc3n(c2=O)CCS3)c2c(O)nc3n(c2=O)CCS3)cc1	-34%	-13%	2%	35%	?	?	.	.
CCOc1ccc(-n2c(SCC(=O)N3CCc4ccccc43)nnc2-c2c[nH]c3ccccc23)cc1	0%	5.6µM*	4%	1µM*	?	0%	.	.	Pol beta inh-2=1.4*;Klenow counter=-10;HIV RT counter=26;POLI cherry-pick=30*;Pol eta inh-2=76*
Cc1nn(CC(=O)NC2(C)CCS(=O)(=O)C2)c(C)c1S(=O)(=O)N(C)C (stereo not drawn)	1%	-6%	-7%	.	19%	4%	.	.
Nc1nc(SCc2ccc(Cl)cc2Cl)nc2nc3c(cc12)CCCC3	-25%	?	-4%	10µM*	79µM*	19%	.	.	Pol beta inh-2=35*;Klenow counter=287;HIV RT counter=-4;POLI cherry-pick=34*
